The labels stand for the following.
B1: chr13:120183613:120183614:-_ENSMUSG00000025453_ENSMUST00000099149|mus_hu|FALSE|FALSE (ssRNA)
RNA: GGGAGUUCUACAGUCCGACGAUCGUAAAUAAAACUAAUCAGCGUUCCUGAUGUCUUUAAAAGGUCAGCUUCAUGAACACCUAAUGUUGGAUUAACCAUAGGGGCUCGCACUUUGACCACCAAAUCAGAAGCCAGCACUUCCUUCAACAGAGGAUUGAGCAUCA
B2: chr7:34927866:34927867:-_ENSMUSG00000052997_ENSMUST00000102746|mus_mus|FALSE|FALSE (ssRNA)
RNA: GGGAGUUCUACAGUCCGACGAUCGCUUUUGGCAGCAUCUUCAGCUUGUUUUGGCCCCACUUUUUCAGGGCUGUCACCAACUACUUCAAAUUCAACAUCCUUUCCAAGAUCUUCACUAUGAAGAAUGUUGAUCAGCAAAGUAUACAACAGAGGAUUGAGCAUCA
B3: chr6:52144354:52144355:-_ENSG00000112118_ENST00000229854|hu_hu|FALSE|FALSE (ssRNA)
RNA: GGGAGUUCUACAGUCCGACGAUCGGCUGGGGCCUUCUCCGGCAUCUCCUGGAUGGUGAUGGUCUGGUGAUCCUUGUAGACAGAAAGGCCAUAUUCUGUCUCAAGGGGAUUGUUCUCCUCAUCCUUGGUAGGAUAGACAGAGCUCAACAGAGGAUUGAGCAUCA
B4: chrX:15845472:15845473:-_ENSG00000182287_ENST00000329235|hu_hu|motif|central (ssRNA)
RNA: GGGAGUUCUACAGUCCGACGAUCCCACAAGAAGUCAUCAACAAGGGAGGAGAGUUAUGUCAGUCCAAUUUCUUCAAGAACACGGCGUGGGGUUUCAGCUUCCUCCUGCAGUAGAUCAGCCUGCUCAAUUGCUUUAAGGACAUUCAACAGAGGAUUGAGCAUCA
B5: chr16:45382771:45382772:-_ENSMUSG00000022661_ENSMUST00000163230|mus_mus|mus_mus_mus_hu_True|1_78 (ssRNA)
RNA: GGGAGUUCUACAGUCCGACGAUCCUGGGUCAUGUUAUAAGACAAAUGGACAGGGAGAGCAUGCUUUUCAAAAAAUGUGAGCUAUUGUCUAAGACUAACAAUAUUUAUCUAGCUAUAAAAAUAAGUUAAAUGAAUAAACAUUACCAACAGAGGAUUGAGCAUCA
B6: chr16:45382771:45382772:-_ENSMUSG00000022661_ENSMUST00000163230|mus_mus|mus_mus_mus_hu_True|8_78 (ssRNA)
RNA: GGGAGUUCUACAGUCCGACGAUCCUGGGUCAUGUUAUAAGACAAAUGGACAGGGAGAGCAUGCUUUUCAAAAAAUGUGAGCUAUUGUCUAAGACUAACAAUAUUUAUCUAGCUAUAAAAAUAAGUUUUAAAUGGACGUUAAGACAACAGAGGAUUGAGCAUCA
B7: chr16:45382771:45382772:-_ENSMUSG00000022661_ENSMUST00000163230|mus_mus|mus_mus_mus_hu_True|18_78 (ssRNA)
RNA: GGGAGUUCUACAGUCCGACGAUCCUGGGUCAUGUUAUAAGACAAAUGGACAGGGAGAGCAUGCUUUUCAAAAAAUGUGAGCUAUUGUCUAAGACUAACAAUAUUUAUCUAGCUAUAUAAAAAUAAGAAAUGAAUAAGUUAAGACAACAGAGGAUUGAGCAUCA
B8: chr2:121258011:121258012:+_ENSMUSG00000027248_ENSMUST00000028683|mus_mus|FALSE|FALSE (ssRNA)
RNA: GGGAGUUCUACAGUCCGACGAUCCUUGCCUUGUAUCAAAUCUUUAUUAUCUUCCGUCAUAUGAGGACAGAGACCAAAAAUGCUAUCCUGAAUAAAUUUCUUGAUCUUGCCACUGGUCAUUUUCUUUUCAGUAUAUGCCACAGUCAACAGAGGAUUGAGCAUCA
B9: chr15:42481402:42481403:-_ENSG00000166887_ENST00000318006|hu_hu|FALSE|FALSE (ssRNA)
RNA: GGGAGUUCUACAGUCCGACGAUCCUUUGAAACCGUAGUGAUUUGUUGAAAUGUCAAUAGGUCAUGGACAUAAAUGUUAUUUUCUAACAAGCUGACCAGAAUCUUAAACUGGGAAACCACAUGGAUCUGCUGAAUCUUUUUGGACAACAGAGGAUUGAGCAUCA
B10: 83126405_83126525_1642_CDS_ENSMUSG00000058881_ENSMUST00000071233|mouse|control|control (ssRNA)
RNA: GGGAGUUCUACAGUCCGACGAUCCCGGGGAUCAAGGUGGCCAGAAAGCAUGGGGUCCCCAGGUACACUGGCCCUCUUCCUCGGGGGAGCUUGGGUAGCCGGAGCAUCCUGUUCACGCUUGCGUUUUUCCUGGCUCACCAGUAUCAACAGAGGAUUGAGCAUCA
B11: chr7:54825262:54825263:-_ENSG00000132432_ENST00000352861|hu_hu|hu_hu_hu_mus_False|18_38 (ssRNA)
RNA: GGGAGUUCUACAGUCCGACGAUCCUGCCGGCUGGGCUCCACAAACUGCAUUACCUGAUCCAUGUUUGUUGGAUGGCGGAUUGAGAGCGUAGAGACAACGUAGCACUGAGAGAACCGGAUGGAGGCCAACCGGAAGCUGGCAACCAACAGAGGAUUGAGCAUCA
B12: chr2:42543136:42543137:+_ENSG00000143924_ENST00000318522|hu_mus|FALSE|FALSE (ssRNA)
RNA: GGGAGUUCUACAGUCCGACGAUCAUCUACUGAGUAGCGCAUCACAGACAGCUGCUCAUUGCCAUCCGUGUGGAUUGACACCAGAUCUCUUGUUUCUGCAUCCAGAACAAACCACCUGCCUGAGUGCGUUCCAAUGGCUACCACCAACAGAGGAUUGAGCAUCA
B13: chr19:8913615:8913616:-_ENSMUSG00000071658_ENSMUST00000096259|mus_hu|mus_mus_mus_hu_False|48_78 (ssRNA)
RNA: GGGAGUUCUACAGUCCGACGAUCAGGGUACCAAAACCUUCUGCCUGAAAUGGGUGCCCCACCCUGCAGGGAGUUGCAGCUGAAAGUAUCCGUAGCAGAAGCAGUGACUAUACGAAAGGAGGCCCCUGGGGAGGGCCAGGCCAGCAACAGAGGAUUGAGCAUCA

Here are results for 13 molecules from publication PMC12136788.

Whole data set: some 24,000 sequences, median “enrichment r” near 0.99, cut for the highest 2% near 3.7. The full list was thinned out, with the highest values kept by preference.

The experiment concerns the target T1, UNK ZnF1-3 (human, UniProt Q9C0B0 31-174).
T1 sequence: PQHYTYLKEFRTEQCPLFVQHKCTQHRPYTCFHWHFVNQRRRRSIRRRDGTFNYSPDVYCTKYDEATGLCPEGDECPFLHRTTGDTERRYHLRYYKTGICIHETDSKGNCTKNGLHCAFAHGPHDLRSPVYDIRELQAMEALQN
Description: nsRBNS (natural sequence RNA bind-n-seq); RBNS binding buffer (assumed for nsRBNS): 25 mM Tris pH 7.5, 150 mM KCl, 3 mM MgCl2, 0.01% Triton X-100, 500 ug/ml BSA, 20 U/ml SUPERase-In, 4 C; UNK is unkempt and MSI1 is Musashi-1; names of the RNAs are library labels; protein concentration not given here; high values mean tight binding.
With B1, the binding signal came out at 0.662 enrichment R. Molecule B2 registered a binding signal of 0.727 enrichment R. In the case of B3 it was 0.84 enrichment R; in that of B4, 1.51 enrichment R. As for B5, the binding signal is 4.46 enrichment R. The molecule B6 gave a binding signal of 5.26 enrichment R. As for B7, the binding signal was found to be 10 enrichment R. As to B8, the binding signal amounted to 1.28 enrichment R. In the case of B9 it was 0.563 enrichment R; in that of B10, 0.53 enrichment R. B11 registered a binding signal of 0.908 enrichment R. On to B12, for which the binding signal was found to be 0.836 enrichment R. In turn, B13 showed a binding signal of 1.24 enrichment R.
